VACV mCherry inh: inhibitors of vaccinia virus infection (mCherry reporter signal) | Vaccinia virus mCherry reporter infection, fluorescence | Potency, µM (top dose mostly 36.5 µM), hits mostly inhibitors | 0.63% of 310,000 active; calls by dose curve; tested in A549 cells; further: nearly all actives have a fitted effect of over 35% in size
HCMV antiviral: human cytomegalovirus inhibition; 4.5% of 410,000 active; activity change, negative = inhibition, % at 57.5 µM; AID 1259415; HFF cells, HCMV-luciferase reporter, 72 h; hits give low values; in the data active means activity change below about -60%; inconclusive means no clear call, values can overlap the other calls; inactive means above about -39%
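HFF cells seeded 16 h at 37C, treated with compounds, infected with luciferase-reporter HCMV at MOI 1 PFU/cell; luciferase read at 72 h post infection, normalized to buffer-only and Salinomycin controls.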
Vaccinia Venus: inhibitors of vaccinia virus (Venus reporter) | Vaccinia virus Venus reporter expression, fluorescence | Potency, µM (top dose mostly 36.5 µM), most hits filed as inhibitors | 0.46% of 330,000 active | AID 720580; calls by dose curve; tested in A549 cells; further: nearly all actives have a fitted effect of over 30% in size
FMDV antiviral: antivirals against foot and mouth disease virus; Potency, µM (doses to about 57.9 µM), hits mostly inhibitors; 1.2% of 410,000 active; FMDV antiviral cell-based qHTS; AID 1159524; calls by dose curve; tested in HEK293T cells; further: read-out not given here; nearly all actives have a fitted effect of over 45% in size
HCV inhibitor: inhibitors of hepatitis C virus infection; Huh7.5.1 HCVcc-Cre infection, luciferase reporter, 44 h; Potency, µM (titrated, usually from 41.8 µM), hits mostly inhibitors; 3.4% of 340,000 active; AID 651820
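1,000 cells/well; 4 h culture; + compound; + HCVcc-Cre (~0.5 moi); 44 h; luciferase substrate, RT 15 min; read 15 sec.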
HCV inh confirm: confirmation of hepatitis C virus inhibitors; shares compounds with HCV inhibitor; Potency, µM (titrated, usually from 41.8 µM), actives largely listed as inhibitors; 78% of 640 active; HCVcc-Cre infectious virus cell assay, luciferase, inhibition; further: nearly all actives have a fitted effect of over 80% in size
HCV host tox: host cell cytotoxicity counter-screen for HCV inhibitors; shares compounds with HCV inhibitor; HCV host cell line cytotoxicity counterscreen; Potency, µM (doses to about 41.8 µM), usual class: inhibitors; 22% of 640 active; AID 720576;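 further: 44 h compound exposure; nearly all actives have a fitted effect of over 55% in size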
Large screens that a line does not name were inactive (follow-up assays come after a bar, where shown). Shown are actives, neighbours in structure and some others; about 7.3% of the full set was active somewhere. Unless noted, the call rests on the fitted dose curve; in most records, active means well fitted curve in the direction sought with a large enough effect; inconclusive means small, poorly fitted or top-dose-only effect, or another doubt; inactive means no such curve, though single readings can be large; an effect the other way counts as inactive or inconclusive.

COc1ccc(N2CCN(C(c3ccccc3)c3nnc(-c4ccccc4Cl)o3)CC2)cc1 (configuration not stated)	none (no result: HCV inhibitor)
CCn1nnc(-c2ccccc2NC(=O)C(F)(F)F)n1	HCV inhibitor inconclusive (no result: FMDV antiviral) | HCV inh confirm inconclusive | HCV host tox inactive
CCOc1ccc(C(C)=O)cc1COc1ccc(-n2cnnn2)cc1	HCV inhibitor 2.8µM (no result: VACV mCherry inh) | HCV inh confirm 0.31µM | HCV host tox inactive
O=C1NC(Cc2ccc(O)cc2)c2nc3cc(F)ccc3c(=O)n2-c2cc3ccccc3cc21 (configuration not stated)	Vaccinia Venus inconclusive (no result: HCV inhibitor)
NS(=O)(=O)c1ccc(N=Nc2ccc(O)c3ncccc23)cc1	VACV mCherry inh inconclusive, HCMV antiviral -97, Vaccinia Venus 10µM, HCV inhibitor 3.5µM | HCV inh confirm 7.9µM | HCV host tox 8.9µM
CC(=O)N(C1CC(C)C(C#N)(C#N)C1(C#N)C#N)N(C)C (configuration not stated)	VACV mCherry inh inconclusive, FMDV antiviral inconclusive, HCV inhibitor 6.31µM | HCV inh confirm inactive | HCV host tox inactive
CCOC(=O)C1(Cc2ccccc2C(F)(F)F)CCN(C2CCN(C(C)C)CC2)CC1	HCMV antiviral -69, HCV inhibitor 3.2µM (no result: VACV mCherry inh, Vaccinia Venus) | HCV inh confirm 11µM | HCV host tox inactive
COc1cc(-c2nc(-c3ccc4c(c3)-c3ccccc3S4(=O)=O)c(-c3ccccc3)[nH]2)cc(OC)c1OC	HCV inhibitor 2µM | HCV inh confirm 2µM | HCV host tox inconclusive
CN=c1sc2c(n1C)C(=O)c1ccccc1C2=O	VACV mCherry inh 2.8µM, Vaccinia Venus 4µM, FMDV antiviral inconclusive, HCV inhibitor inconclusive | HCV inh confirm 31µM | HCV host tox 28µM
COc1ccc(N2CCN(CCCNC(=O)C3CCC(CNc4nc(=S)[nH]c5ccccc45)CC3)CC2)cc1 (configuration not stated)	FMDV antiviral inconclusive, HCV inhibitor 2.5µM | HCV inh confirm 6.3µM | HCV host tox 22µM
CC(C)CCNC(=O)CN1C(=O)CSc2ccc(S(=O)(=O)N3CCCCC3)cc21	none (no result: HCV inhibitor)
O=C(N/N=C1\CCCc2c1[nH]c1ccc(Cl)cc21)c1ccncc1	HCMV antiviral inconclusive, FMDV antiviral inconclusive, HCV inhibitor 3.2µM (no result: VACV mCherry inh, Vaccinia Venus) | HCV inh confirm 8.9µM | HCV host tox inconclusive
Cc1cccc(CCNC(=O)C2CCC(CNS(=O)(=O)c3ccccc3)CC2)c1 (configuration not stated)	none (no result: HCV inhibitor)
Cc1cc2oc(C(=O)NCCc3ccc(S(N)(=O)=O)cc3)c(C)c2cc1C	HCV inhibitor inconclusive | HCV inh confirm inconclusive | HCV host tox inactive
NS(=O)(=O)c1ccc(CCNc2nc3c(-c4cccc(F)c4)nnn3c3ccccc23)cc1	HCV inhibitor 1.41µM | HCV inh confirm 7.05µM | HCV host tox inactive
COc1ccc(C)cc1NC(=O)CSc1nnc(COc2ccc(C)cc2)n1Cc1ccco1	FMDV antiviral inconclusive, HCV inhibitor inconclusive (no result: VACV mCherry inh)
Cc1cc(OCCNCCO)cc(C)c1Cl	HCV inhibitor inconclusive (no result: VACV mCherry inh)
Cc1nc2ccc(S(=O)(=O)NC(C(=O)N3CCN(c4ccc(Cl)cc4)CC3)C(C)C)cc2s1 (configuration not stated)	none (no result: HCV inhibitor)
CCOn1c(=O)c(-c2ccc(Cl)cc2)[n+]([O-])c2ccccc21	none (no result: VACV mCherry inh, Vaccinia Venus)
Cc1ccc(C(=O)NCC(=O)N2CCC(Cc3ccccc3)CC2)cc1	none
O=C1/C(=C/c2cccnc2)Oc2cc(OS(=O)(=O)c3ccc(F)cc3)ccc21	FMDV antiviral 22.4µM, HCV inhibitor 4.47µM (no result: VACV mCherry inh, Vaccinia Venus) | HCV inh confirm 25µM | HCV host tox inactive
C=CCNC(=S)N/N=C/c1ccc(C(F)(F)F)cc1	HCMV antiviral -86, FMDV antiviral inconclusive, HCV inhibitor 8.9µM (no result: VACV mCherry inh, Vaccinia Venus) | HCV inh confirm 8.9µM | HCV host tox 13µM
COc1ccc(C(=O)NC(C)c2nc3ccccc3n2C)cc1OC (configuration not stated)	none
CCOC(=O)c1sc(=S)n(-c2cc(F)ccc2F)c1N	FMDV antiviral inconclusive (no result: VACV mCherry inh, Vaccinia Venus)
Cc1ccc(NC(=O)CCC(=O)c2cccs2)nc1	none
CC1(C(=O)NS(=O)(=O)c2ccc(Br)cc2)CCN1C(=O)Cc1cccs1 (configuration not stated)	HCMV antiviral inconclusive (no result: HCV inhibitor)
CC(C)Oc1ccccc1/C=N/NC(=O)c1ccc(F)cc1	HCV inhibitor 7.9µM | HCV inh confirm inconclusive | HCV host tox inactive
Cc1ccc2occ(-c3cc(-c4ccccc4)nc4c3COc3ccccc3-4)c(=O)c2c1	none (no result: HCV inhibitor)
O=C(Nc1ccccc1)Nc1cccc(C(F)(F)F)c1	HCV inhibitor inconclusive
CNC(=O)NC(=O)C(C)OC(=O)c1c2c(nc3ccccc13)/C(=C/c1cccs1)CC2 (configuration not stated)	HCV inhibitor 2.8µM | HCV inh confirm 1.8µM | HCV host tox 18µM
COc1ccccc1Cn1cc(C(=O)c2ccc(C)cc2)c(=O)c2cc(C)ccc21	FMDV antiviral inconclusive (no result: HCV inhibitor)
COc1ccc(-c2csc(NC(C)c3nc4cc(Cl)c(Cl)cc4n3CCCO)n2)cc1 (configuration not stated)	VACV mCherry inh inconclusive, Vaccinia Venus inconclusive, HCV inhibitor 8.91µM | HCV inh confirm 12.5µM | HCV host tox inactive
CCCCn1c(SCn2nnc3ccccc3c2=O)nc2cc(S(N)(=O)=O)ccc21	HCV inhibitor inconclusive (no result: FMDV antiviral) | HCV inh confirm 0.0011µM | HCV host tox inactive
COc1ccc(OC)c(NC(=O)c2ccccc2SC)c1	HCV inhibitor 8.91µM (no result: VACV mCherry inh, Vaccinia Venus) | HCV inh confirm inconclusive | HCV host tox inactive
CCc1ccc2oc(C(=O)NCCc3ccc(OC)c(OC)c3)cc(=O)c2c1	FMDV antiviral inconclusive (no result: HCV inhibitor)
CC(C)c1ccccc1NC(=O)Cn1c(-c2ccccc2Cl)nc2ccccc21	HCV inhibitor 2.5µM | HCV inh confirm inconclusive | HCV host tox inactive
CC(C)(C)OC(=O)COc1cc(O)c2c(=O)cc(-c3ccccc3)oc2c1	HCMV antiviral inconclusive, HCV inhibitor inconclusive (no result: VACV mCherry inh, Vaccinia Venus) | HCV inh confirm 28µM | HCV host tox inactive
Cc1ccc(C(=O)Nc2ccccc2N2CCCCC2)cc1[N+](=O)[O-]	FMDV antiviral inconclusive, HCV inhibitor 2.2µM | HCV inh confirm 16µM | HCV host tox 28µM
O=C(OCCOc1cccc(Cl)c1)c1cc(S(=O)(=O)N2CCCCC2)ccc1N1CCOCC1	VACV mCherry inh inconclusive, HCMV antiviral -88.2, Vaccinia Venus inconclusive, FMDV antiviral inconclusive, HCV inhibitor inconclusive | HCV inh confirm 3.53µM | HCV host tox 6.28µM
Cc1cc(Br)c(S(=O)(=O)NCc2ccncc2)cc1C	VACV mCherry inh inconclusive, HCMV antiviral -82, HCV inhibitor 3.2µM | HCV inh confirm 2µM | HCV host tox 6.3µM
Cc1snc(SCc2ccc(F)cc2)c1C#N	none
CCN(CC)c1ccc(/C=N/NC(=O)c2ccoc2C)c(O)c1	VACV mCherry inh 1.12µM, HCMV antiviral -100.0, Vaccinia Venus inconclusive, HCV inhibitor 2.82µM | HCV inh confirm 7.05µM | HCV host tox 7.91µM
Cc1noc(C)c1S(=O)(=O)Nc1ccc2c(c1)C(=O)N([C@H](C)CO)C[C@H](C)[C@@H](CN(C)C(=O)NC(C)C)O2	HCV inhibitor inconclusive
CCCCC(=O)Nc1ccc(NC(=O)c2ccc3c(c2)OCO3)cc1OC	HCV inhibitor 2.51µM (no result: VACV mCherry inh, Vaccinia Venus) | HCV inh confirm inconclusive | HCV host tox inactive

Compound activity deposited in PubChem by National Center for Advancing Translational Sciences (NCATS).
